Experimental data published in ChEMBL document CHEMBL3433997, “St. Jude Leishmania screening dataset” (2016).

Legend:
Type in all cases: functional
[1] = target: Solute carrier family 2, facilitated glucose transporter member 1 (Homo sapiens) (UniProt P11166); experiment: ST_JUDE_LEISH: Cytotoxicity at 2uM final concentration against transgenic Leishmania Mexicana promastigotes LmGLUT1 that are glucose transport deficient and complemented with the human glucose transporter GLUT1. Activity is measured by DNA content using SYBR green in vitro
Sequence of Solute carrier family 2, facilitated glucose transporter member 1 (Homo sapiens) (P11166 whole entry): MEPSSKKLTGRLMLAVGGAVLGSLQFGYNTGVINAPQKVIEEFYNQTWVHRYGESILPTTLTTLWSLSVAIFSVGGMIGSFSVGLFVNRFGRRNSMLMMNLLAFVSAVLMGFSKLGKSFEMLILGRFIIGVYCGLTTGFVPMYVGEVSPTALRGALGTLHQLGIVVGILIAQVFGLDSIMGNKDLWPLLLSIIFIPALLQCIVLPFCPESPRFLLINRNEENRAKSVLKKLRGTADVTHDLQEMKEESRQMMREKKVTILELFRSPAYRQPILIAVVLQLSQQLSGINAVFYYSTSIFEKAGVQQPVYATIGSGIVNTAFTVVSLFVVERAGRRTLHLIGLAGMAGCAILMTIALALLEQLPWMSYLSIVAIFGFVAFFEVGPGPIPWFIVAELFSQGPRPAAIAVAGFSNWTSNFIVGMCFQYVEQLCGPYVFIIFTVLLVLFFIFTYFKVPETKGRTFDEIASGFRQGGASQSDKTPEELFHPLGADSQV

[2] = target: Hexose transporter 1 (Plasmodium falciparum) (UniProt O97467); experiment: ST_JUDE_LEISH: Cytotoxicity at 2uM final concentration against transgenic Leishmania Mexicana promastigotes LmPfHT that are glucose transport deficient and complemented with the Plasmodium falciparum hexose transporter. Activity is measured by DNA content using SYBR green in vitro
[3] = target: Glucose transporter (Leishmania mexicana) (UniProt O61059); experiment: ST_JUDE_LEISH: Cytotoxicity at 2uM final concentration against transgenic Leishmania Mexicana promastigotes LmGT2 that are glucose transport deficient and complemented with the L. Mexicana glucose transporter 2. Activity is measured by DNA content using SYBR green in vitro

| SMILES | inhibition [1] [%] | inhibition [2] [%] | inhibition [3] [%] |
| --- | --- | --- | --- |
| CC(C)c1cc2c(ccc3nc(N)nc(N)c32)o1 | 3.76 | 5.34 | 2.93 |
| COc1ccc(CN2CCC(NCc3cccc(-n4ccnc4)c3)CC2)cc1 | 3.99 | 3.17 | 2.72 |
| Oc1cc2c(cc1CN1CCN(Cc3cccs3)CC1)CCC2 | 0.97 | -0.33 | 2.76 |
| O=C(Nc1ccc(-c2ccccc2)cc1)Nc1cccc(Cn2ncc(N3CCCNCC3)c(Cl)c2=O)c1 | 1.74 | 0.84 | 0.04 |
| c1ccc2c(NCCOCCNc3c4ccccc4nc4ccccc34)c3ccccc3nc2c1 | 1.61 | 2.67 | 3.48 |
| NC(CC1CC(=O)N1CC(=O)O)C(=O)O (stereo unspecified) | 8.57 | 7.82 | 8.53 |
| C=C[C@H]1CN(CCCCCCC)CC[C@H]1CC(=O)Nc1cnnc2ccc(OC)cc12 | 1.79 | 0.25 | 4.78 |
| CC[C@H](C)CNC(=O)c1cncc(-c2cccc(CN(C)C3CCN(C)CC3)c2)c1 | 2.22 | 2.75 | 3.37 |
| O=C(NCC1CCC(C(=O)NCc2cccc(C(F)(F)F)c2)CC1)c1ccc(O)c(-c2ccc(Cl)c(Cl)c2)c1 (stereo unspecified) | 0.99 | 2.82 | 2.98 |
| Cc1ccc(CNC(=N)NC(=O)c2nc(Cl)c(NCc3ccc(Cl)cc3)nc2N)c(C)c1 | -0.6 | 0.67 | 1.11 |
| Cc1cccc(Nc2nccc(NCC(O)c3cccc(C(F)(F)F)c3)n2)c1 (stereo unspecified) | 7.67 | 7.59 | 2.59 |
| c1cc(CNCC2CCCO2)cc(-c2ccc(-c3nc4ccccc4[nH]3)s2)c1 (stereo unspecified) | 0.61 | -3.37 | -0.92 |
| CCOC(=O)CNC(=O)c1cc(=O)c2ccccc2o1 | 0.86 | 0.78 | 0.44 |
| Cc1ccc(C(=O)Nc2ccc(Nc3ccnc4cc(-c5ccccn5)ccc34)cc2O)cc1 | 7.39 | 10 | 4.76 |
| N#Cc1ccccc1C(=O)N(Cc1cncn1Cc1cccc(F)c1)CC1CC1 | 6.38 | 10.2 | 8.88 |
| Cc1cc(Nc2ccccc2)nc(NCCOc2ccccc2)n1 | 5.53 | 8.42 | 2.95 |
| COc1cc(O)c2c(=O)c(OC)c(-c3cccc(Cl)c3OCC(=O)O)oc2c1OC | -2.29 | -1.48 | -0.46 |
